# Where a chain is given by its changes, count along the chain named.
# Key:
# Experiment in all cases: PBM; 200 nM protein, PBS
# Details in all cases: dsDNA, one strand shown
# HOXB4 [1] = biological target: HOXB4 (Homo sapiens, UniProt P17483 148-234)
# HOXA4 [2] = biological target: HOXA4 (Homo sapiens, UniProt Q00056 201-287, W262R)
# HOXA7 [3] = biological target: HOXA7 (Homo sapiens, UniProt P31268 116-202)
# VENTX = biological target: T1, VENTX (Homo sapiens, UniProt O95231 78-163, Y115F)
# T1 sequence: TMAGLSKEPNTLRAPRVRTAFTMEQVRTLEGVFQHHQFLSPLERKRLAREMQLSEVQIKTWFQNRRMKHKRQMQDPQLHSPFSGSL
# HOXB6 [4] = biological target: HOXB6 (Homo sapiens, UniProt P17509 132-218, K202E)
# Chain of HOXB6 (Homo sapiens, UniProt P17509 132-218, K202E) (P17509 132-218 K202E): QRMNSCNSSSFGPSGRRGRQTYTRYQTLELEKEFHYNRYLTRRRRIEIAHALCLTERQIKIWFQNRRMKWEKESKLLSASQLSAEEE
# HOXA2 [5] = biological target: HOXA2 (Homo sapiens, UniProt O43364 129-215, R185T)
# Chain of HOXA2 (Homo sapiens, UniProt O43364 129-215, R185T) (O43364 129-215 R185T): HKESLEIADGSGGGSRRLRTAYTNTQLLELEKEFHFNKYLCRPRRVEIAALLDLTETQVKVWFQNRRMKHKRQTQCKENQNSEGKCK
# HOXA4 [6] = biological target: HOXA4 (Homo sapiens, UniProt Q00056 201-287, R217L)
# Chain of HOXA4 (Homo sapiens, UniProt Q00056 201-287, R217L) (Q00056 201-287 R217L): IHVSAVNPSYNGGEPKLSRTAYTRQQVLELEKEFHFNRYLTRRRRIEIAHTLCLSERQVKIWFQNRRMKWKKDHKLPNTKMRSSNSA
# HOXB4 [7] = biological target: HOXB4 (Homo sapiens, UniProt P17483 148-234, V174I)
# Chain of HOXB4 (Homo sapiens, UniProt P17483 148-234, V174I) (P17483 148-234 V174I): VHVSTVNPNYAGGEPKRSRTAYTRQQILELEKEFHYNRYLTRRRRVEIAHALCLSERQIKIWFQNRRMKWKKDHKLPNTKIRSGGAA
# HOXA2 [8] = biological target: HOXA2 (Homo sapiens, UniProt O43364 129-215, R185K)
# Chain of HOXA2 (Homo sapiens, UniProt O43364 129-215, R185K) (O43364 129-215 R185K): as the sequence (O43364 129-215 R185T) above, with T57K counted along it
# HOXA4 [9] = biological target: HOXA4 (Homo sapiens, UniProt Q00056 201-287)
# Chain of HOXA4 (Homo sapiens, UniProt Q00056 201-287) (Q00056 201-287): as the sequence (Q00056 201-287 R217L) above, with L17R counted along it
# VAX1 [10] = biological target: VAX1 (Homo sapiens, UniProt Q5SQQ9 86-172)
# Chain of VAX1 (Homo sapiens, UniProt Q5SQQ9 86-172) (Q5SQQ9 86-172): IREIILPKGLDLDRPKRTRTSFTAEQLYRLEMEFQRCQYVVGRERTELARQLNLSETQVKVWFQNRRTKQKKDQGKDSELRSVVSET
# VAX1 [11] = biological target: VAX1 (Homo sapiens, UniProt Q5SQQ9 86-172, T142I)
# Chain of VAX1 (Homo sapiens, UniProt Q5SQQ9 86-172, T142I) (Q5SQQ9 86-172 T142I): as the sequence (Q5SQQ9 86-172) above, with T57I counted along it
# HOXA2 [12] = biological target: HOXA2 (Homo sapiens, UniProt O43364 129-215, Y150S)
# Chain of HOXA2 (Homo sapiens, UniProt O43364 129-215, Y150S) (O43364 129-215 Y150S): as the sequence (O43364 129-215 R185T) above, with Y22S, T57R counted along it
# HOXA7 [13] = biological target: HOXA7 (Homo sapiens, UniProt P31268 116-202, W177C)
# Chain of HOXA7 (Homo sapiens, UniProt P31268 116-202, W177C) (P31268 116-202 W177C): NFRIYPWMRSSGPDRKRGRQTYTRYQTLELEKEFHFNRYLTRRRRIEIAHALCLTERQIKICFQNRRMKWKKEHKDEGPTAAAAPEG
# HOXA4 [14] = biological target: HOXA4 (Homo sapiens, UniProt Q00056 201-287, W262F)
# Chain of HOXA4 (Homo sapiens, UniProt Q00056 201-287, W262F) (Q00056 201-287 W262F): as the sequence (Q00056 201-287 R217L) above, with L17R, W62F counted along it
# HOXA2 [15] = biological target: HOXA2 (Homo sapiens, UniProt O43364 129-215)
# Chain of HOXA2 (Homo sapiens, UniProt O43364 129-215) (O43364 129-215): as the sequence (O43364 129-215 R185T) above, with T57R counted along it
# VAX1 [16] = biological target: VAX1 (Homo sapiens, UniProt Q5SQQ9 86-172, K157R)
# Chain of VAX1 (Homo sapiens, UniProt Q5SQQ9 86-172, K157R) (Q5SQQ9 86-172 K157R): as the sequence (Q5SQQ9 86-172) above, with K72R counted along it
# HOXB6 [17] = biological target: HOXB6 (Homo sapiens, UniProt P17509 132-218)
# Chain of HOXB6 (Homo sapiens, UniProt P17509 132-218) (P17509 132-218): as the sequence (P17509 132-218 K202E) above, with E71K counted along it
# HOXC9 [18] = biological target: HOXC9 (Homo sapiens, UniProt P31274 178-260, K195R)
# Chain of HOXC9 (Homo sapiens, UniProt P31274 178-260, K195R) (P31274 178-260 K195R): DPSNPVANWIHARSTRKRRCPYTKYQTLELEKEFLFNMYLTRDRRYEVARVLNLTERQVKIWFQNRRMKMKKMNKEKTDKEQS
# HOXC9 [19] = biological target: HOXC9 (Homo sapiens, UniProt P31274 178-260)
# Chain of HOXC9 (Homo sapiens, UniProt P31274 178-260) (P31274 178-260): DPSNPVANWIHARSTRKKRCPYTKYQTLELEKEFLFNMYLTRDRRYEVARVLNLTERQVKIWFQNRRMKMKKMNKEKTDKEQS
# MSX2 [20] = biological target: MSX2 (Homo sapiens, UniProt P35548 130-214, R199I)
# Chain of MSX2 (Homo sapiens, UniProt P35548 130-214, R199I) (P35548 130-214 R199I): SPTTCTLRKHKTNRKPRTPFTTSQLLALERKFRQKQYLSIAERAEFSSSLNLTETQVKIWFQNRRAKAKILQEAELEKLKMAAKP
# HOXC9 [21] = biological target: HOXC9 (Homo sapiens, UniProt P31274 178-260, R193K)
# Chain of HOXC9 (Homo sapiens, UniProt P31274 178-260, R193K) (P31274 178-260 R193K): as the sequence (P31274 178-260) above, with R16K counted along it
# MSX2 [22] = biological target: MSX2 (Homo sapiens, UniProt P35548 130-214)
# Chain of MSX2 (Homo sapiens, UniProt P35548 130-214) (P35548 130-214): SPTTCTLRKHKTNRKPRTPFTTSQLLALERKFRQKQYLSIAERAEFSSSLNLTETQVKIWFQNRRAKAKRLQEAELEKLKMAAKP
# HOXC9 [23] = biological target: HOXC9 (Homo sapiens, UniProt P31274 178-260, R222W)
# Chain of HOXC9 (Homo sapiens, UniProt P31274 178-260, R222W) (P31274 178-260 R222W): as the sequence (P31274 178-260) above, with R45W counted along it
# MSX2 [24] = biological target: MSX2 (Homo sapiens, UniProt P35548 130-214, F161Y)
# Chain of MSX2 (Homo sapiens, UniProt P35548 130-214, F161Y) (P35548 130-214 F161Y): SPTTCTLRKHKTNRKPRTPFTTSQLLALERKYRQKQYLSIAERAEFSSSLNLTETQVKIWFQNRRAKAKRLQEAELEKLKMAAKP
# ALX4 [25] = biological target: ALX4 (Homo sapiens, UniProt Q9H161 200-286)
# Chain of ALX4 (Homo sapiens, UniProt Q9H161 200-286) (Q9H161 200-286): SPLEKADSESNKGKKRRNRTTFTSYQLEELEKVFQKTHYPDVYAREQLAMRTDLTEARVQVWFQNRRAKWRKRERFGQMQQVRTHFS
# PAX4 [26] = biological target: T2, PAX4 (Homo sapiens, UniProt O43316 9-242, R200K)
# T2 sequence: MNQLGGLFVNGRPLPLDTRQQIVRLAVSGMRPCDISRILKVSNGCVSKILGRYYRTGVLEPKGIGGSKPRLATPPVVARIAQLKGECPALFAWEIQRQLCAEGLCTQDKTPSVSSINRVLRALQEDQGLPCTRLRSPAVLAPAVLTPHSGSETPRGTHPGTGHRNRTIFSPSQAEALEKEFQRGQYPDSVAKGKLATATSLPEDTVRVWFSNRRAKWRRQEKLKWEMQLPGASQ
# PRRX1 [27] = biological target: PRRX1 (Homo sapiens, UniProt P54821 80-166, F113S)
# Chain of PRRX1 (Homo sapiens, UniProt P54821 80-166, F113S) (P54821 80-166 F113S): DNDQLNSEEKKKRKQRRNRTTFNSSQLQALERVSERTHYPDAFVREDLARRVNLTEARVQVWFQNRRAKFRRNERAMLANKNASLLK
# ALX4 [28] = biological target: ALX4 (Homo sapiens, UniProt Q9H161 200-286, Q225E)
# Chain of ALX4 (Homo sapiens, UniProt Q9H161 200-286, Q225E) (Q9H161 200-286 Q225E): as the sequence (Q9H161 200-286) above, with Q26E counted along it
# ALX1 [29] = biological target: ALX1 (Homo sapiens, UniProt Q15699 118-204, L144V)
# Chain of ALX1 (Homo sapiens, UniProt Q15699 118-204, L144V) (Q15699 118-204 L144V): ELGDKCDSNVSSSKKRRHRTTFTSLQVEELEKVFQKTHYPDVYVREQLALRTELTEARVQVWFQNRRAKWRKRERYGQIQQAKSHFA
# ALX3 [30] = biological target: ALX3 (Homo sapiens, UniProt O95076 139-225, N203Q)
# Chain of ALX3 (Homo sapiens, UniProt O95076 139-225, N203Q) (O95076 139-225 N203Q): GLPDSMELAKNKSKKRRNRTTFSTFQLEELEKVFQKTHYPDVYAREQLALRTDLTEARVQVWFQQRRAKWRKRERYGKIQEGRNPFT
# ALX1 [31] = biological target: ALX1 (Homo sapiens, UniProt Q15699 118-204, L144R)
# Chain of ALX1 (Homo sapiens, UniProt Q15699 118-204, L144R) (Q15699 118-204 L144R): as the sequence (Q15699 118-204 L144V) above, with V27R counted along it
# ALX3 [32] = biological target: ALX3 (Homo sapiens, UniProt O95076 139-225)
# Chain of ALX3 (Homo sapiens, UniProt O95076 139-225) (O95076 139-225): as the sequence (O95076 139-225 N203Q) above, with Q65N counted along it
# PAX4 [33] = biological target: T3, PAX4 (Homo sapiens, UniProt O43316 9-242, F177Y)
# T3 sequence: T2 sequence with F169Y, K192R
# HESX1 = HESX1 (Homo sapiens, UniProt Q9UBX0 95-180, R109Q)
# Chain of HESX1 (Q9UBX0 95-180 R109Q): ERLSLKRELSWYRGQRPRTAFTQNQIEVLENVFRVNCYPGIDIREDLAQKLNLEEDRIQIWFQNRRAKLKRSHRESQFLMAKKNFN
# ALX3 [34] = biological target: ALX3 (Homo sapiens, UniProt O95076 139-225, L168Q)
# Chain of ALX3 (Homo sapiens, UniProt O95076 139-225, L168Q) (O95076 139-225 L168Q): as the sequence (O95076 139-225 N203Q) above, with L30Q, Q65N counted along it
# ALX3 [35] = biological target: ALX3 (Homo sapiens, UniProt O95076 139-225, L168V)
# Chain of ALX3 (Homo sapiens, UniProt O95076 139-225, L168V) (O95076 139-225 L168V): as the sequence (O95076 139-225 N203Q) above, with L30V, Q65N counted along it
# ALX1 [36] = biological target: ALX1 (Homo sapiens, UniProt Q15699 118-204)
# Chain of ALX1 (Homo sapiens, UniProt Q15699 118-204) (Q15699 118-204): as the sequence (Q15699 118-204 L144V) above, with V27L counted along it
# ALX3 [37] = biological target: ALX3 (Homo sapiens, UniProt O95076 139-225, N203S)
# Chain of ALX3 (Homo sapiens, UniProt O95076 139-225, N203S) (O95076 139-225 N203S): as the sequence (O95076 139-225 N203Q) above, with Q65S counted along it
# PRRX1 [38] = biological target: PRRX1 (Homo sapiens, UniProt P54821 80-166)
# Chain of PRRX1 (Homo sapiens, UniProt P54821 80-166) (P54821 80-166): as the sequence (P54821 80-166 F113S) above, with S34F counted along it
# HOXC10 [39] = biological target: HOXC10 (Homo sapiens, UniProt Q9NYD6 254-340)
# Chain of HOXC10 (Homo sapiens, UniProt Q9NYD6 254-340) (Q9NYD6 254-340): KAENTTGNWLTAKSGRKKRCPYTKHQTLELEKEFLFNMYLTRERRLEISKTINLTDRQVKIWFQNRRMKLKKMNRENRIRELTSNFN
# HOXC10 [40] = biological target: HOXC10 (Homo sapiens, UniProt Q9NYD6 254-340, K271E)
# Chain of HOXC10 (Homo sapiens, UniProt Q9NYD6 254-340, K271E) (Q9NYD6 254-340 K271E): as the sequence (Q9NYD6 254-340) above, with K18E counted along it
# Chain of HOXA4 (Homo sapiens, UniProt Q00056 201-287, W262R) (Q00056 201-287 W262R): as the sequence (Q00056 201-287 R217L) above, with L17R, W62R counted along it
# Chain of HOXB4 (Homo sapiens, UniProt P17483 148-234) (P17483 148-234): as the sequence (P17483 148-234 V174I) above, with I27V counted along it
# Chain of HOXA7 (Homo sapiens, UniProt P31268 116-202) (P31268 116-202): as the sequence (P31268 116-202 W177C) above, with C62W counted along it
sequence,measurement,setting,value
TAATGACA,binding signal,HOXB4 [1],"13 upbm affinity estimate (log intensity, higher = more binding, comparable within an allelic series)"
same,binding signal,HOXA4 [2],"10.6 upbm affinity estimate (log intensity, higher = more binding, comparable within an allelic series)"
same,binding signal,HOXA7 [3],"11.2 upbm affinity estimate (log intensity, higher = more binding, comparable within an allelic series)"
same,binding signal,VENTX,"11.5 upbm affinity estimate (log intensity, higher = more binding, comparable within an allelic series)"
same,binding signal,HOXB6 [4],"10 upbm affinity estimate (log intensity, higher = more binding, comparable within an allelic series)"
same,binding signal,HOXA2 [5],"12.6 upbm affinity estimate (log intensity, higher = more binding, comparable within an allelic series)"
same,binding signal,HOXA4 [6],"12.2 upbm affinity estimate (log intensity, higher = more binding, comparable within an allelic series)"
same,binding signal,HOXB4 [7],"13.7 upbm affinity estimate (log intensity, higher = more binding, comparable within an allelic series)"
same,binding signal,HOXA2 [8],"13.4 upbm affinity estimate (log intensity, higher = more binding, comparable within an allelic series)"
same,binding signal,HOXA4 [9],"13.8 upbm affinity estimate (log intensity, higher = more binding, comparable within an allelic series)"
same,binding signal,VAX1 [10],"12.8 upbm affinity estimate (log intensity, higher = more binding, comparable within an allelic series)"
same,binding signal,VAX1 [11],"12.7 upbm affinity estimate (log intensity, higher = more binding, comparable within an allelic series)"
same,binding signal,HOXA2 [12],"11 upbm affinity estimate (log intensity, higher = more binding, comparable within an allelic series)"
same,binding signal,HOXA7 [13],"8.98 upbm affinity estimate (log intensity, higher = more binding, comparable within an allelic series)"
same,binding signal,HOXA4 [14],"11.7 upbm affinity estimate (log intensity, higher = more binding, comparable within an allelic series)"
same,binding signal,HOXA2 [15],"12.5 upbm affinity estimate (log intensity, higher = more binding, comparable within an allelic series)"
same,binding signal,VAX1 [16],"12.5 upbm affinity estimate (log intensity, higher = more binding, comparable within an allelic series)"
same,binding signal,HOXB6 [17],"11.7 upbm affinity estimate (log intensity, higher = more binding, comparable within an allelic series)"
CCGGACCA,binding signal,HOXB4 [1],"7.72 upbm affinity estimate (log intensity, higher = more binding, comparable within an allelic series)"
same,binding signal,HOXC9 [18],"9.48 upbm affinity estimate (log intensity, higher = more binding, comparable within an allelic series)"
same,binding signal,HOXB6 [4],"9.06 upbm affinity estimate (log intensity, higher = more binding, comparable within an allelic series)"
same,binding signal,HOXB4 [7],"7.8 upbm affinity estimate (log intensity, higher = more binding, comparable within an allelic series)"
same,binding signal,HOXC9 [19],"9.57 upbm affinity estimate (log intensity, higher = more binding, comparable within an allelic series)"
same,binding signal,MSX2 [20],"9.46 upbm affinity estimate (log intensity, higher = more binding, comparable within an allelic series)"
same,binding signal,HOXC9 [21],"9.51 upbm affinity estimate (log intensity, higher = more binding, comparable within an allelic series)"
same,binding signal,MSX2 [22],"9.39 upbm affinity estimate (log intensity, higher = more binding, comparable within an allelic series)"
same,binding signal,HOXC9 [23],"9.77 upbm affinity estimate (log intensity, higher = more binding, comparable within an allelic series)"
same,binding signal,MSX2 [24],"9.4 upbm affinity estimate (log intensity, higher = more binding, comparable within an allelic series)"
same,binding signal,HOXB6 [17],"8.79 upbm affinity estimate (log intensity, higher = more binding, comparable within an allelic series)"
ATTAATCA,binding signal,HOXB4 [1],"13.2 upbm affinity estimate (log intensity, higher = more binding, comparable within an allelic series)"
same,binding signal,HOXA4 [2],"10.6 upbm affinity estimate (log intensity, higher = more binding, comparable within an allelic series)"
same,binding signal,ALX4 [25],"13.7 upbm affinity estimate (log intensity, higher = more binding, comparable within an allelic series)"
same,binding signal,PAX4 [26],"11.6 upbm affinity estimate (log intensity, higher = more binding, comparable within an allelic series)"
same,binding signal,PRRX1 [27],"11.3 upbm affinity estimate (log intensity, higher = more binding, comparable within an allelic series)"
same,binding signal,HOXB6 [4],"9.98 upbm affinity estimate (log intensity, higher = more binding, comparable within an allelic series)"
same,binding signal,ALX4 [28],"12.7 upbm affinity estimate (log intensity, higher = more binding, comparable within an allelic series)"
same,binding signal,HOXA2 [5],"12.6 upbm affinity estimate (log intensity, higher = more binding, comparable within an allelic series)"
same,binding signal,HOXA4 [6],"12.1 upbm affinity estimate (log intensity, higher = more binding, comparable within an allelic series)"
same,binding signal,HOXB4 [7],"13.9 upbm affinity estimate (log intensity, higher = more binding, comparable within an allelic series)"
same,binding signal,ALX1 [29],"11.5 upbm affinity estimate (log intensity, higher = more binding, comparable within an allelic series)"
same,binding signal,ALX3 [30],"8.54 upbm affinity estimate (log intensity, higher = more binding, comparable within an allelic series)"
same,binding signal,HOXA2 [8],"13.3 upbm affinity estimate (log intensity, higher = more binding, comparable within an allelic series)"
same,binding signal,ALX1 [31],"11.3 upbm affinity estimate (log intensity, higher = more binding, comparable within an allelic series)"
same,binding signal,HOXA4 [9],"13.6 upbm affinity estimate (log intensity, higher = more binding, comparable within an allelic series)"
same,binding signal,ALX3 [32],"12.3 upbm affinity estimate (log intensity, higher = more binding, comparable within an allelic series)"
same,binding signal,PAX4 [33],"11 upbm affinity estimate (log intensity, higher = more binding, comparable within an allelic series)"
same,binding signal,HESX1,"8.96 upbm affinity estimate (log intensity, higher = more binding, comparable within an allelic series)"
same,binding signal,ALX3 [34],"10.2 upbm affinity estimate (log intensity, higher = more binding, comparable within an allelic series)"
same,binding signal,ALX3 [35],"9.65 upbm affinity estimate (log intensity, higher = more binding, comparable within an allelic series)"
same,binding signal,ALX1 [36],"12 upbm affinity estimate (log intensity, higher = more binding, comparable within an allelic series)"
same,binding signal,HOXA4 [14],"11.4 upbm affinity estimate (log intensity, higher = more binding, comparable within an allelic series)"
same,binding signal,ALX3 [37],"8.61 upbm affinity estimate (log intensity, higher = more binding, comparable within an allelic series)"
same,binding signal,PRRX1 [38],"13.3 upbm affinity estimate (log intensity, higher = more binding, comparable within an allelic series)"
CCTACCGC,binding signal,HOXB4 [1],"7.61 upbm affinity estimate (log intensity, higher = more binding, comparable within an allelic series)"
same,binding signal,HOXC9 [18],"9.66 upbm affinity estimate (log intensity, higher = more binding, comparable within an allelic series)"
same,binding signal,HOXB4 [7],"7.56 upbm affinity estimate (log intensity, higher = more binding, comparable within an allelic series)"
same,binding signal,HOXC9 [19],"9.63 upbm affinity estimate (log intensity, higher = more binding, comparable within an allelic series)"
same,binding signal,HOXC9 [21],"9.56 upbm affinity estimate (log intensity, higher = more binding, comparable within an allelic series)"
same,binding signal,HOXC9 [23],"9.71 upbm affinity estimate (log intensity, higher = more binding, comparable within an allelic series)"
ATCATTAC,binding signal,HOXB4 [1],"13.1 upbm affinity estimate (log intensity, higher = more binding, comparable within an allelic series)"
same,binding signal,HOXA4 [2],"10.4 upbm affinity estimate (log intensity, higher = more binding, comparable within an allelic series)"
same,binding signal,HOXA4 [6],"12 upbm affinity estimate (log intensity, higher = more binding, comparable within an allelic series)"
same,binding signal,HOXB4 [7],"13.8 upbm affinity estimate (log intensity, higher = more binding, comparable within an allelic series)"
same,binding signal,HOXA4 [9],"13.6 upbm affinity estimate (log intensity, higher = more binding, comparable within an allelic series)"
same,binding signal,HOXA4 [14],"11.2 upbm affinity estimate (log intensity, higher = more binding, comparable within an allelic series)"
ACCGTGGG,binding signal,HOXB4 [1],"7.69 upbm affinity estimate (log intensity, higher = more binding, comparable within an allelic series)"
same,binding signal,HOXA7 [3],"8.39 upbm affinity estimate (log intensity, higher = more binding, comparable within an allelic series)"
same,binding signal,HOXC10 [39],"10.1 upbm affinity estimate (log intensity, higher = more binding, comparable within an allelic series)"
same,binding signal,HOXB4 [7],"7.68 upbm affinity estimate (log intensity, higher = more binding, comparable within an allelic series)"
same,binding signal,HOXC10 [40],"10 upbm affinity estimate (log intensity, higher = more binding, comparable within an allelic series)"
same,binding signal,HOXA7 [13],"8.44 upbm affinity estimate (log intensity, higher = more binding, comparable within an allelic series)"

# From publication PMC11006913
